# Compound activity deposited in PubChem BioAssay by several laboratories.
# CRFBP-R2 block: antagonists of CRF-BP/CRF-R2 complex, primary screen, cell-based, HEK293, calcium dye fluorescence, uHTS | 350,000 tested, 0.59% active | inhibition, % at 11.8 µM | AID 588475, 2011 | CRF-induced calcium fluorescence;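 active = inhibition of the ligand-induced calcium signal above about 50% at the single tested concentration, limit read from the data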
# IDE cell inh: human IDE inhibitors in live cells, primary screen, fluorescence polarization, HEK cells, FAbetaB substrate; Insulin-degrading enzyme (Homo sapiens), P14735; FAbetaB cleavage; 320,000 tested, 0.41% active; inhibition, % at 5.59 µM; AID 434962, 2010;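 active = percent inhibition above the average of all tested compounds plus 3 SD, set per screening campaign, cut at about 16% in these data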;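 also: IDE supplied by intact live HEK cells; FP after avidin binding of uncleaved biotin substrate so inhibition keeps polarization high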
# Myeloid diff 2: induction of myeloid progenitor differentiation, primary screen, cell-based, flow cytometry, MLPCN library; AID 624256, 2012; 360,000 tested, 1% active; ER-HoxA9 myeloid progenitors, lysozyme-GFP differentiation; calls only at 10 µM;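 active = normalized GFP-positive differentiation at or above the plate's own cutoff, the solvent-only control mean plus 3 SD; inconclusive = no clear call, values can overlap the other calls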;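 also: cells exposed to compound for four days before flow analysis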
# CRFR2-BP ag: agonists of CRF-BP/CRF-R2 complex, primary screen, cell-based, HEK293, calcium dye fluorescence, uHTS; 350,000 tested, 0.46% active; calcium dye fluorescence (FLIPR); percent of saturating CRF peptide response; CRF-binding protein / CRF receptor 2 complex (human); AID 588473, 2011; activation, % at 13.2 µM;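 active = activation of at least 50%, plus an integration ratio under a set limit after plate pattern correction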
# TPT1 inhibitor: Candida albicans TPT1 enzyme inhibitors, primary screen, biochemical, fluorescence polarization. recombinant caTPT1, FP RNA substrate dephosphorylation. inhibition, % at 5 µM. 300,000 tested, 0.81% active. AID 1962, 2009;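 active = inhibition above the mean of all tested compounds plus 3 SD, set per screening campaign, cut at about 24% in these data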
# IDE cell activ: human IDE activators in live cells, primary screen, fluorescence polarization, HEK cells, FAbeta-B substrate. FAbeta-B cleavage; 0% vehicle, 100% cell-free pure enzyme wells. activation, % at 5.96 µM. 340,000 tested, 0.073% active. AID 493087, 2011;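 active = activation above the mean of all tested compounds plus 3 SD, set per screening campaign, cut at about 17% in these data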
# caTPT1 confirm: Candida albicans TPT1 inhibitors, confirmation, biochemical, fluorescence polarization, triplicate; shares compounds with TPT1 inhibitor; recombinant caTPT1, RNase T1 coupled; inhibition, % at 5 µM; 2,400 tested, 74% active; AID 2149, 2009;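 active = inhibition above the primary screen limit, the mean inhibition of all tested compounds plus 3 SD, cut at about 25% in these data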
# RNase T1 inh: RNase T1 inhibitors, counter-screen for TPT1 inhibitor project, biochemical, fluorescence polarization. shares compounds with TPT1 inhibitor. RNase T1 cleavage, 1536-well. inhibition, % at 5 µM. 2,400 tested, 83% active. AID 2153, 2009;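 active = inhibition above the solvent-only control well mean plus 3 SD, limit set per screening run, cut at about 23% in these data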;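 also: inhibitors block cleavage so intact labeled substrate keeps polarization high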
# Target sequence (P00651 whole entry, looked up): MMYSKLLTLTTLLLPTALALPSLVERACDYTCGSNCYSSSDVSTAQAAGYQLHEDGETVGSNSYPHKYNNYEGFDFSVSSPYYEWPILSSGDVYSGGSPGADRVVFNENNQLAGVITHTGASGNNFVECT
# Hits are given with their value; - = inactive; ? = inconclusive; . = no result shown; + = active, no number. Sampled rows, rich in hits. Any-hit rate of the full collection: about 2.6%.
SMILES,CRFBP-R2 block,IDE cell inh,Myeloid diff 2,CRFR2-BP ag,TPT1 inhibitor,IDE cell activ,caTPT1 confirm,RNase T1 inh
COc1ccc(NC(=O)C[C@H]2C(=O)N(Cc3ccccc3)C[C@@H]2C)cc1,-,.,-,-,.,.,.,.
O=C(C[n+]1cc(Br)cc2ccccc21)c1ccc(Br)cc1,-,-,-,-,27,-,36,48
COC(=O)CCC(=O)NN1C(=O)c2ccccc2C1=O,-,-,-,-,-,-,.,.
Cc1cc(O)c2c(c1)C(=O)c1cc(O)cc(O)c1C2=O,-,-,-,-,27,-,44,61
CC1(c2nnnn2-c2ccc3c(c2)OCCO3)CCC(=O)N1C1CCN(Cc2ccccc2)CC1 (stereo not given),.,.,-,.,.,.,.,.
S=c1[nH]nc(C2CCCCC2)n1/N=C/C=C/c1ccccc1,-,-,-,-,-,-,.,.
Cc1c(C#N)c(O)[nH]c(=O)c1N=Nc1ccc(Br)cc1C(=O)O,-,-,-,-,28.7,-,43.2,64.6
COc1ccc(C)cc1Nc1n[n+](-c2ccccc2)c(-c2ccc(N(C)C)cc2)s1,-,-,-,-,50.9,-,90.1,98.7
CC(=O)Nc1ccc(NC(=O)CSc2ccc(-c3cccnc3)nn2)cc1,-,-,-,-,-,-,.,.
CCn1c(C)cc(/C=C2/SC(=S)NC2=O)c1C,-,-,-,-,98,-,105,119
Cc1cc(C(=O)OCC(=O)c2ccc(Br)s2)c(C)o1,.,-,.,.,30.3,.,-,-
COCCCn1c(=O)/c(=C\c2cccc(OC)c2OC)s/c1=C(/C#N)C(=O)Nc1ccc(C(=O)O)cc1,-,-,-,-,62,-,73,87
CC(C)c1nnc(NC(=O)CCC(=O)Nc2ccc(Cl)cc2)s1,-,-,-,-,-,-,.,.
COc1ccc(C(=O)C2CCCN(Cc3cccn3-c3ccc(Cl)cn3)C2)c(OC)c1 (stereo not given),-,-,-,-,-,-,.,.
COc1ccc(-c2c/c(=N\c3nc(-c4ccccc4)c(C)s3)c3ccccc3o2)cc1O,-,-,.,-,26.5,-,-,30.6
Cc1ccc(C(=O)NCCn2c(N)c(C#N)c3nc4ccccc4nc32)cc1,-,-,+,-,36,-,49,55
CC(=O)c1ccc(S(=O)(=O)NCC(=O)Nc2nc3ccccc3[nH]2)cc1,-,-,-,-,.,-,.,.
CN1CCc2c(sc3c2C(=O)NC(c2ccc(-c4ccc(Cl)cc4)o2)N3)C1 (stereo not given),-,-,+,-,90.6,.,86.0,95.9
N#Cc1cnc(SCCc2ccccc2)nc1N,-,-,-,-,39,-,32,42
O=C(Nc1cc(Cl)ccc1O)C1CC(c2ccccc2Cl)=NO1 (stereo not given),-,.,-,-,.,-,.,.
COc1ccc(/C=N/NC(=O)CC(=O)NCc2cccnc2)cc1[N+](=O)[O-],-,-,-,-,-,-,.,.
COc1ccc(/C=N/N(C)C2=NCCN2)c(OC)c1OC,-,-,-,-,-,-,.,.
O=C(NCc1ccccn1)c1cccc(NS(=O)(=O)c2cccc(F)c2)c1,-,-,-,-,-,-,.,.
COc1cc(/C=C/C(=O)OC(C)C(=O)Nc2c(C)n(C)n(-c3ccccc3)c2=O)ccc1O (stereo not given),-,-,-,-,-,-,.,.
CN(C)CCCNCC(=O)NN(c1ccccc1)c1ccccc1,-,-,.,-,-,.,.,.
SMILES,CRFBP-R2 block,IDE cell inh,Myeloid diff 2,CRFR2-BP ag,TPT1 inhibitor,IDE cell activ,caTPT1 confirm,RNase T1 inh
Cc1ccc(N2C(=O)C3C(C(=O)c4ccccc4)=NN(c4ccccc4)C3C2=O)cc1 (stereo not given),-,-,-,90.3,29.1,-,37.0,50.9
CN1CCN(/N=C/c2ccc(-c3ccc([N+](=O)[O-])cc3Cl)o2)CC1,-,-,-,-,30,-,35,49
CCOC(=O)CCSc1nc(C)cc(C(F)(F)F)c1C#N,-,-,+,-,24.8,-,32.7,43.9
CC(NC(=O)CN1C(=O)c2ccccc2C1=O)c1ccccc1 (stereo not given),-,-,-,-,-,-,.,.
O=C(N/N=C\c1c(O)ccc2ccccc12)c1ccc(S(=O)(=O)N2CCCCC2)cc1,-,-,+,203,96,-,100,101
N#Cc1ccc(-c2ccccc2)nc1SCC(=O)c1cccc(Cl)c1,-,-,+,-,45,-,27,36
Cc1cc(C(=O)NCc2ccco2)on1,-,-,-,-,-,-,.,.
Cc1cc(/C=N/Nc2ccc([N+](=O)[O-])cn2)c(C)n1-c1ccc(C(=O)O)cc1,-,-,-,-,54,-,68,79
CCCNC(=O)c1ccc(N2CCC3(CC2)CC(c2ccccc2)=NO3)c(NC(=O)c2ccc(Br)cc2)c1,-,-,-,-,-,-,.,.
COC(=O)[C@@H]1C[C@@H]2CC[C@@H](O)C[C@@H]2N1Cc1ccccc1OS(=O)(=O)c1ccc(C)cc1,-,-,-,-,34,-,37,48
COc1ccc(N/C(C)=C/C(=S)Nc2ccccc2)cc1,-,-,-,-,125,-,-,-
CCOC(=O)c1cc(C#N)c(SCC(N)=O)[nH]c1=O,-,-,-,-,32,-,40,50
CN1C(=O)/C(=C\C=C2/CCCN2C)N(C)C1=S,-,-,-,-,60,-,88,102
CCO/C=C1/C(=O)N(C)C(=O)c2cc(OC)ccc21,-,-,-,-,39,-,55,66
c1cnc2ccc(C(c3nnnn3C3CCCC3)N3CCN4CCCC4C3)cc2c1 (stereo not given),-,-,-,-,-,-,.,.
COc1cccc(OC)c1C(=O)NC(=S)N1CCCCC1c1cccnc1 (stereo not given),-,-,-,-,-,-,.,.
Cc1ccc(/C=C(\C#N)C(=O)Nc2c(C)cccc2C)s1,-,-,-,-,30,-,41,53
